# A structure can be active in one record and inactive in another. Calls of active or inactive are those of the source. The calls were made as follows: active = hit-call score of the fitted dose curve at least 0.9, where 1 is the maximum; inactive = score below 0.9.
# Read-out: C-C motif chemokine 2 (Homo sapiens) (UniProt P13500)
# Test: BSK_KF3CT_MCP1: BioMAP Diversity Plus: KF3CT Assay for Monocyte Chemoattractant Protein 1 (MCP1/CCL2) Biomarker Activity (AID 2283073)
# Conditions: primary human keratinocytes with fibroblasts; actives raise or lower the signal
# Description: BSK_KF3CT is a cell-based, multiplexed-readout assay that uses keratinocytes and foreskin fibroblasts, a human skin primary cell co-culture, with measurements taken at 24 hours after chemical dosing in a 96-well plate.BSK_KF3CT_MCP1 is an assay component measured in the BSK_KF3CT assay. It measures MCP-1 antibody related to regulation of gene expression using ELISA technology.Data from the assay component BSK_KF3CT_MCP1 was analyzed into 1 assay endpoint. This assay endpoint, BSK_KF3CT_MCP1, was analyzed with bidirectional fitting relative to DMSO as the negative control and baseline of activity. Using a type of binding reporter, gain or loss-of-signal activity can be used to understand changes in the signaling as they relate to the gene CCL2. Furthermore, this assay endpoint can be referred to as a primary readout, because this assay has produced multiple assay endpoints where this one serves a signaling function. To generalize the intended target to other relatable targets, this assay endpoint is annotated to the cytokine intended target family, where the subfamily is chemotactic factor.
# The levels of cell surface (or secreted, indicated by the prefix "s") biomarker endpoints were measured by ELISA. Overt cytotoxicity to cells in confluent adherent cultures (all systems other than the BT system) was assessed by measuring total protein levels using sulforhodamine B (SRB) staining in parallel cultures at the time of biomarker measurements, indicated as SRB endpoints. For proliferation assays for adherent cell types, individual cell types are cultured at sub-confluence and relative cell numbers quantified by SRB staining at time points optimized for each system (48 h: 3C and CASM3C systems; 72 h: BT and HDF3CGF systems; 96 h: SAg system). SRB was performed by staining cells with 0.1% SRB after fixation with 10% TCA and reading wells at 560 nm.Viability and proliferation of PBMC (T cells) was quantified by Alamar Blue reduction for the SAg and BT systems. For PBMC viability (referred to as PBMC Cytotoxicity within the assay endpoint names), cells were plated (75,000/well in a 96-well plate) and then chemical samples added for 1 h before addition of activators, SEB and TSST-1 (20 ng/mL final concentration each). Cells were incubated for 90 h. Then, Alamar Blue (20 uL/well) (Invitrogen, Cat DAL1100) was added for 6 h, and the plates were read with a fluorescence microplate reader at 546/580 nm (excitation/emission). For PBMC proliferation, cells were plated and activated as above but incubated for only 16 h prior to addition of Alamar Blue. Plates were read after 6 h.
SMILES,outcome,AC50
c1ccc(NNc2ccccc2)cc1,inactive,–
CCN(CC)N=O,inactive,–
ClC1=C(Cl)C2(Cl)C3C(Cl)C=CC3C1(Cl)C2(Cl)Cl (stereo not given),–,14.6 µM (active)
Oc1ccccc1Cl,inactive,–
ClCCOCCCl,inactive,–
C[C@]12C=CC3=C4CCC(=O)C=C4CC[C@H]3[C@@H]1CC[C@@H]2O,inactive,–
CC(C)(O)c1cnn2c(-c3ccc(F)c(-c4c(F)cccc4C#N)c3)cnc2n1,inactive,–
OCCOCCO,inactive,–
[As]#[In],inactive,–
Nc1ccc(Oc2ccc(N)cc2)cc1,inactive,–
O=C(N[C@H](c1ccccc1)[C@@H]1CN2CCC1CC2)c1c(Cl)ccc(C(F)(F)F)c1Cl,inactive,–
C=CCc1ccc2c(c1)OCO2,inactive,–
Nc1ccc(Cc2ccc(N)cc2)cc1,inactive,–
OCCCBr,inactive,–
CCCSC(=O)N(CCC)CCC,inactive,–
CCOc1cccc(C2(N3CCN(c4ccccc4)CC3)CCC(C)CC2)c1 (stereo not given),inactive,–
COC(=O)Nc1nc2ccccc2[nH]1,inactive,–
Nc1ccc([N+](=O)[O-])cc1,inactive,–
Clc1ccc(Cl)c(Cl)c1,inactive,–
O=[N+]([O-])C(Br)(CO)CO,inactive,–

SMILES,outcome,AC50
CCCCC(CC)COC(=O)c1ccc(C(=O)OCC(CC)CCCC)c(C(=O)OCC(CC)CCCC)c1 (stereo not given),inactive,–
c1ccc(C2CO2)cc1 (stereo not given),inactive,–
CCC12COCN1COC2,inactive,–
ClC1=C(Cl)[C@]2(Cl)[C@H]3[C@H]([C@@H]4C=C[C@H]3C4)[C@@]1(Cl)C2(Cl)Cl,–,22.3 µM (active)
COc1cc(C=O)cc2c1[C@H](COC(N)=O)[C@]1(OC(C)=O)ON2C[C@H]2[C@@H]1N2C(C)=O,–,1.1 µM (active)
CN(C)c1ccccc1,inactive,–
CCCCCCCCOC(=O)c1ccc(C(=O)OCCCCCCCC)c(C(=O)OCCCCCCCC)c1,inactive,–
CCN(CC)CCO,inactive,–
CN(C)c1ccc(C(=O)c2ccc(N(C)C)cc2)cc1,inactive,–
CO[C@@H]1[C@H](OC(=O)NC(=O)CCl)CC[C@]2(CO2)[C@H]1[C@@]1(C)O[C@@H]1CC=C(C)C,inactive,–
Nc1cc(Cl)cc(C(=O)O)c1Cl,inactive,–
O=C(O)C1C2CCC(O2)C1C(=O)O (stereo not given),inactive,–
CCCCCCCCn1sccc1=O,–,10.6 µM (active)
O=Cc1ccco1,inactive,–
Cc1ccc(N=C=O)cc1N=C=O,inactive,–
CCNS(=O)(=O)C(F)(F)C(F)(F)C(F)(F)C(F)(F)C(F)(F)C(F)(F)C(F)(F)C(F)(F)F,inactive,47.8 µM (active)
C1=Cc2cccc3cccc1c23,inactive,–
Cc1ccc(N)c(N)c1,inactive,–
CC(C)(C)C(O)(CCc1ccc(Cl)cc1)Cn1cncn1 (stereo not given),inactive,–

# Source: PubChem BioAssay (EPA / NIEHS)
